MITF primary = inhibitors of human MITF; O75030; AlphaScreen MITF homodimerization, bead proximity signal; inhibition, % at 2.6 µM; 650,000 tested, 0.91% active; AID 1259374; in the data active = inhibition above about 50%;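 also: 0% = vehicle wells with protein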
FBW7 activator = activators of human E3 ligase FBW7; Q969H0; 650,000 tested, 0.13% active; normalized activity (activation), % at 26.1 µM; AlphaScreen FBW7–phospho-cyclin E peptide binding, activator screen; in the data active = normalized activity above about 1.9%;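 also: purified mutant Fbw7 with reduced substrate affinity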
TEAD-YAP block = TEAD-YAP interaction inhibition. 640,000 tested, 1.4% active. inhibition, % at 9.12 µM. HEK-TIYL cells, TEAD-Gal4/YAP UAS-luciferase luminescence; in the data active = inhibition above about 32%;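 also: 0% = median of test compound wells and 100% = reference inhibitor wells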
GPR151 activ = human GPR151 activation | PathHunter beta-arrestin GPR151 cells, luminescence | Q8TDV0 | activation, % at 11.2 µM | 650,000 tested, 1% active; in the data active = activation above about 4.9%;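 also: 0% = median of compound wells and 100% = cells with positive control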
Target sequence (Q8TDV0 whole entry, looked up): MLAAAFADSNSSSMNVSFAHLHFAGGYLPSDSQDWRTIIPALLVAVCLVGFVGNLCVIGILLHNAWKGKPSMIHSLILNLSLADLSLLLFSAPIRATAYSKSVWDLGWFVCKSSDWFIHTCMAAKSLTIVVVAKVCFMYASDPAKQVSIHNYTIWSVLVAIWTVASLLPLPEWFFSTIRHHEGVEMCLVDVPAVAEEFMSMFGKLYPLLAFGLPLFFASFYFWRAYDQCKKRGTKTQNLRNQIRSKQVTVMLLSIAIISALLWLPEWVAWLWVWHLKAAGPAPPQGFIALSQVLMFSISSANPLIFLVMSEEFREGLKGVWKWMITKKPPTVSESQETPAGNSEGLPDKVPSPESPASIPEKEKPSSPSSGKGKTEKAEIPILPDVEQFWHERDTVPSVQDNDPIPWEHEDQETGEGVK
GPR151 conf act = confirmation of human GPR151 activators. shares compounds with GPR151 activ. GPR151 PathHunter beta-arrestin cells, luminescence, 90 min; % of EA-reagent control over plate median. activation, % at 11.2 µM. 6,700 tested, under 10 active. AID 1508609;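 active = mean percent activation across replicates above the confirmation screen cutoff of 4.91%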
GPR119 ag = GPR119 activation, counter-screen for GPR151 activators. shares compounds with GPR151 activ. 6,700 tested, 0.3% active. activation, % at 11.2 µM. GPR119 PathHunter beta-arrestin cells, luminescence, 90 min; 0 = compound-well median, 100 = enzyme-acceptor control. AID 1508611;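 active = mean percent activation in the counterscreen above 29.09%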;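 also: counterscreen on off-target GPR119 to flag nonselective hits from the GPR151 activator screen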
* hit, by the source's call; . = no result given. In the library only some 3.4% were active in any assay of this set; here they are far more common.

SMILES	MITF primary	FBW7 activator	TEAD-YAP block	GPR151 activ	GPR151 conf act	GPR119 ag
CCOC(=O)c1[nH]c(C)c(C(=O)Nc2ccc(F)cc2)c1C	9	0	-3	0	.	.
N#C/C(=C\c1ccc(-c2cc(Cl)ccc2Cl)o1)C(=O)Nc1cccc2ncccc12	-1	.	.	5.7*	0	8
O=C1N[C@H](Cc2ccc(O)cc2)C(=O)N2C[C@@H](NCc3ccccc3Cl)C[C@@H]12	0	0	4	0	.	.
CCOC(=O)c1ccc(NC(=O)CSc2nc3c(c(=O)n2CC)SC(C)C3)cc1 (stereo not given)	2	0	20	5.1*	1	10
COc1cc(C(=O)Nc2ccc([N+](=O)[O-])cc2)cc(Br)c1OC	6	1	7	5.6*	0	2
O=C(O)/C(=C/c1ccco1)NC(=O)c1ccccc1	17	-1	7	0	.	.
CCN(C(=O)c1ccc(N2CC3CC(C2)c2cccc(=O)n2C3)c(NC(=O)c2ccc(F)cc2)c1)c1cccc(C)c1 (stereo not given)	-4	0	-6	3	.	.
C=CCNC(=O)c1ccccc1NC(=O)CN(c1cccc(Cl)c1C)S(C)(=O)=O	-3	0	3	5.2*	0	-5
Cc1cc(OCC(=O)NCc2nc(-c3ccccc3)no2)cc(C)c1Br	8	0	8	11*	0	-5
CSc1nc(-c2ccc(F)cc2)nc2c1c(=O)n(C)c(=O)n2C	0	0	5	1	.	.
COc1ccc(NC(=O)c2cc(-c3ccccc3O)no2)cc1OC	-11	0	-8	5.5*	0	-13
Cc1cc(S(=O)(=O)NC2CCCCC2)ccc1OCC(=O)Nc1ccccc1F	6	1	-8	5.0*	1	13
O=C1c2ccccc2C(=O)N1OS(=O)(=O)c1ccccc1	-2	0	-6	0	.	.
O=C(NC(=O)c1ccccc1)Nc1ccc(Br)cc1	-10	0	-20	6.1*	-1	-11
COc1ccc(CCC(=O)NCCc2ccc(N(C)C)cc2)cc1	10	0	-4	-1	.	.
CC12COC3(C(=O)Nc4ccccc4Br)CC1CCC32C (stereo not given)	-4	0	-13	-1	.	.
CSc1ccccc1C(=O)N(C)Cc1ccccc1	3	1	-10	5.8*	0	9
O=C(NCCc1ccc(O)cc1)c1csc(-c2cccs2)n1	36	0	-3	6.4*	0	5
O=[N+]([O-])c1ccc(Nc2nc(-c3ccccc3)cs2)cc1	23	1	-36	6.1*	1	15
COc1ccccc1C(=O)NC(=S)Nc1ccc(NC(C)=O)cc1	2	0	-54	0	.	.
CC(=O)NC1(c2ccccc2)CCN(c2cc(N)nc(C)n2)CC1	-1	0	6	0	.	.
CCOC(=O)c1[nH]c2c(c1C)C(=O)CC(c1ccc(OCC)c(OC)c1)C2 (stereo not given)	-9	0	6	0	.	.
CCN1CCN(C(=O)c2cc3cc(OC)ccc3oc2=O)CC1	-8	0	18	0	.	.
COc1ccc(S(=O)(=O)CCC(=O)Nc2ccccc2Br)cc1	3	0	-9	9.4*	0	-4
CCCNC(=O)c1ccnc(N2CCCC(C(=O)N(CC)CC)C2)c1 (stereo not given)	23	0	5	-1	.	.
SMILES	MITF primary	FBW7 activator	TEAD-YAP block	GPR151 activ	GPR151 conf act	GPR119 ag
CCCNc1ccnc2c(-c3ccc(N(C)C)cc3)cnn12	13	-1	8	-1	.	.
COC(=O)C1=C(C)NC2=C(C(=O)CC(c3ccc(OC)cc3)C2)C1c1ccc(OC)c(Br)c1 (stereo not given)	-15	0	7	0	.	.
CCc1ccccc1NC(=O)c1sc2nc3c(cc2c1N)C(=O)CC(C)(C)C3	6	0	3	0	.	.
CC(C)CN(CC(C)C)S(=O)(=O)c1ccc(C(=O)Nc2nc3c(s2)CC(C)CC3)cc1 (stereo not given)	-6	0	-2	0	.	.
C#CCOc1cc(OC)c(OC)c(OC)c1	8	0	2	5.6*	-1	-5
O=C(N/C(=C\c1cccc([N+](=O)[O-])c1)C(=O)N1CCOCC1)c1ccco1	6	0	4	6.9*	1	4
CC1CCCCN1C(=O)Cn1c(=O)n(Cc2ccco2)c2ncccc21 (stereo not given)	9	0	-7	1	.	.
CC1=C(C)SC(=C(C#N)c2nnc(N3CCOCC3)n2-c2ccccc2)S1	-1	0	6	5.4*	0	-2

Source: PubChem (The Scripps Research Institute Molecular Screening Center)
